Reference: PubChem BioAssay
The source made the active and inactive calls. Rule as the data show it, unless noted: active = inhibition above about 80%; inactive = the rest.

Assays:
[1] = growth inhibition, single agent or in combination, cell-based, chromothripsis tumors, cisplatin or BGB combos (AID 1671449); settings: LFS_MB_P medulloblastoma cells;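 also: cells exposed for 96 hours; 0% = vehicle DMSO and 100% = killing by high DMSO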
[2] = growth inhibition, single agent and combos, cell-based, chromothripsis tumors, cisplatin or BGB combos (AID 1671450); settings: HDN33 neuroblastoma cells, stronger effect = higher value;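 also: cells exposed to compound for four days; 0% = vehicle DMSO and 100% = cell killing by high DMSO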
[3] = growth inhibition, single agents and combos, ICB984, cell-based, cisplatin or BGB combos, synergistic combos for chromothripsis tumors (AID 1671451; call rule not given here;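 also: cells exposed for 96 hours before readout; 0% = vehicle DMSO and 100% = killing by high DMSO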); settings: ICB984 medulloblastoma cells, drug combinations, stronger effect = higher value
[4] = growth inhibition, single agents and combos, LFS_MB_1R, cell-based, cisplatin or BGB combos, synergistic combos for chromothripsis tumors (AID 1671452); settings: LFS_MB_1R medulloblastoma cells, stronger effect = higher value;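 also: cells exposed for 96 hours before readout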
[5] = growth inhibition, single agents and combos, HTB85, cell-based, BGB or cisplatin IC20 combos, synergistic combos for chromothripsis tumors (AID 1671453); settings: HTB85 osteosarcoma cells, drug combinations, stronger effect = higher value;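 also: cells exposed for 96 hours before readout; 0% = vehicle DMSO and 100% = high DMSO killing control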
[6] = growth inhibition, single agents and combos, CRL2098, cell-based, BGB or cisplatin IC20 combos, synergistic combos for chromothripsis tumors (AID 1671454); settings: CRL2098 osteosarcoma cells, drug combinations, stronger effect = higher value;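 also: cells exposed for 96 h before readout; 0% = vehicle DMSO and 100% = killing by high DMSO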
[7] = growth inhibition, single agents and combos, HD-MB03, cell-based, BGB or cisplatin IC20 combos, synergistic combos for chromothripsis tumors (AID 1671455; in the data active = inhibition above about 83%;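 also: 0% = vehicle DMSO and 100% = high DMSO as cytotoxic control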); settings: HD-MB03 medulloblastoma cells, stronger effect = higher value
[8] = growth inhibition, single agents and combos, UWB1.289, cell-based, BGB or cisplatin combos, synergistic combos for chromothripsis tumors (AID 1671456); settings: UWB1.289 ovarian carcinoma cells, stronger effect = higher value;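 also: cells exposed to compound for four days; 0% = vehicle DMSO and 100% = killing by high DMSO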
[9] = growth inhibition, single agents and combos, LFS_MB_2R, cell-based, cisplatin combos, synergistic combos for chromothripsis tumors (AID 1671457); settings: LFS_MB_2R medulloblastoma cells, stronger effect = higher value;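 also: cells exposed to compound for four days before readout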
[10] = growth inhibition, MDA-MB-436, cell-based, BGB or cisplatin combos, synergistic combos for chromothripsis tumors (AID 1671458; call rule not given here;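 also: cells exposed for 96 hours; 0% = vehicle DMSO and 100% = killing by high DMSO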); settings: MDA-MB-436 breast carcinoma growth inhibition, drug combinations, stronger effect = higher value
[11] = UWB1.289_BRCA1 ovarian cancer growth, cell-based, BGB or cisplatin combinations (AID 1671459); settings: UWB1.289 BRCA1 ovarian carcinoma, drug combinations, stronger effect = higher value
[12] = drug combination toxicity in non-malignant astrocytes – cell-based, BGB or cisplatin IC20 combos, cytotoxicity control for chromothriptic childhood tumor combination screen (AID 1671460); settings: Human astrocytes, viability inhibition, drug combinations, at 0.5 µM, stronger effect = higher value;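 also: cells exposed to compounds for 96 hours before viability readout; 0% = vehicle and 100% = killing control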
[13] = BT084 cell growth, single and combined drugs, ICGC_MB145, cisplatin and BGB IC40 combos (AID 1671461); settings: BT084 medulloblastoma cells, drug combinations, stronger effect = higher value;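 also: cells exposed to drugs for 96 hours; 0% = vehicle DMSO and 100% = high DMSO full killing control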
[14] = RCMB18 cell growth, single agent and combined, cisplatin and BGB IC40 combos (AID 1671462); settings: RCMB18 medulloblastoma cells, stronger effect = higher value;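 also: cells exposed to compound for four days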
[15] = CRL1545 cell growth, single agent and combined, cisplatin and BGB IC20 combos (AID 1671464); settings: CRL1545 osteosarcoma cells, stronger effect = higher value;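 also: cells exposed to compound for 96 hours before readout; 0% = vehicle DMSO and 100% = high DMSO killing control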
[16] = galactose survival enhancers in mitochondrial complex I cybrids – cell-based, galactose medium, ATP luminescence, primary screen (AID 1645843;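 active = z-score of at least 1.8 in each of two replicates, scored against plate mean and spread of sample wells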;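 also: positive z means more ATP and so rescue of galactose-driven cybrid death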); settings: complex I mutant cybrid cells, 72 h, stronger effect = higher value
[17] = measured here: combination with BGB IC40, at 0.05 µM
[18] = measured here: with BGB IC20 combination, at 0.5 µM
[19] = measured here: with cisplatin IC20 combination, at 0.5 µM
[20] = measured here: combination with cisplatin, at 0.5 µM
[21] = measured here: combination with cisplatin, at 5 µM

Question: What does the source list for `NC(=O)c1cccc2[nH]c(-c3ccc(C4CCCN4)cc3F)nc12` (stereo not given)?
Answer: inhibition ([1]; at 0.5 µM, stronger effect = higher value): 19.3% (inactive); inhibition ([1]; measured here: combination with BGB IC20, at 0.005 µM): 7.36%; inhibition ([1]; measured here: combination with BGB IC40, at 0.005 µM): -24.3%; inhibition [1, 17]: 1.68%; inhibition ([1]; measured here: combination with cisplatin, at 0.5 µM, stronger effect = higher value): 52.8%; inhibition ([1]; measured here: combination with cisplatin, at 5 µM, stronger effect = higher value): 58.1%; inhibition ([2]; BGB combo, at 5 µM): 54.3%; inhibition ([2]; at 0.5 µM): 15.5% (inactive); inhibition ([2]; cisplatin combo, at 5 µM): 60.1%; inhibition [2, 18]: 22.6%; inhibition [2, 19]: 10.8%; inhibition ([2]; single agent, at 5 µM): 54.9%; inhibition ([3]; BGB IC20 combo, at 0.005 µM): 3.69%; inhibition ([3]; BGB IC40 combo, at 0.005 µM): -38.8%; inhibition ([3]; BGB IC40 combo, at 0.05 µM): 41.6%; inhibition ([3]; at 0.5 µM): -20.7% (inactive); inhibition ([3]; cisplatin combo, at 0.05 µM): 39.3%; inhibition ([3]; cisplatin combo, at 0.5 µM): -35.8%; inhibition ([3]; cisplatin combo, at 5 µM): -28.7%; inhibition ([3]; measured here: 5 uM single agent, at 5 µM): -6.58%; inhibition ([4]; at 0.5 µM): -15.8% (inactive); inhibition [4, 17]: -15.1%; inhibition [4, 20]: -24.3%; inhibition [4, 21]: 48.8%; inhibition ([5]; at 0.5 µM): 6.65% (inactive); inhibition ([5]; measured here: with BGB IC20, at 0.5 µM): 0.81%; inhibition ([5]; measured here: with BGB IC20, at 5 µM): 37.8%; inhibition ([5]; measured here: with cisplatin IC20, at 0.5 µM): 2.33%; inhibition ([5]; measured here: with cisplatin IC20, at 5 µM): 51.1%; inhibition ([5]; single agent, at 5 µM): 52.6%; inhibition ([6]; at 0.5 µM): -18.9% (inactive); inhibition ([6]; measured here: combination with BGB at IC20, at 0.5 µM): -1.16%; inhibition ([6]; measured here: combination with cisplatin at IC20, at 0.5 µM): -8.89%; inhibition ([7]; at 0.5 µM): 7.06% (inactive); inhibition ([7]; measured here: combo with BGB at IC20, at 0.5 µM): 1.45%; inhibition ([7]; measured here: combo with cisplatin at IC20, at 0.5 µM): 11.4%; inhibition ([8]; at 0.5 µM): 9.31% (inactive); inhibition ([8]; measured here: inhibition with BGB combination, at 0.05 µM): -4.89%; inhibition ([8]; measured here: inhibition with cisplatin combination, at 0.05 µM): -21.6%; inhibition ([9]; at 0.5 µM): -11.1% (inactive); inhibition [9, 20]: -12.4%; inhibition [9, 21]: 48.1%; inhibition ([10]; at 0.5 µM): 12.2% (inactive); inhibition ([10]; measured here: BGB combination, at 0.5 µM): -1.6%; inhibition ([10]; measured here: BGB combination, at 5 µM): 34.2%; inhibition ([10]; measured here: cisplatin combination, at 0.5 µM): 12.5%; inhibition ([10]; measured here: cisplatin combination, at 5 µM): 56.6%; inhibition ([11]; BGB combination, concentration series, at 5 µM): 55.7%; inhibition ([11]; at 0.5 µM): 12.5% (inactive); inhibition ([11]; cisplatin combination, concentration series, at 5 µM): 69.9%; inhibition [12]: 18.3% (inactive); inhibition ([12]; measured here: combo with BGB IC20): 32.5%; inhibition ([12]; measured here: combo with cisplatin IC20): 12%; inhibition ([13]; at 0.5 µM): -17.4% (inactive); inhibition ([13]; cisplatin combination, at 0.5 µM): -7.13%; inhibition ([13]; cisplatin combination, at 5 µM): 41.8%; inhibition ([13]; measured here: BGB IC40 combination 0.05 uM, at 0.05 µM): 14.7%; inhibition ([13]; single agent, at 5 µM): 45%; inhibition ([14]; at 0.5 µM): -17.5% (inactive); inhibition ([14]; cisplatin combo, at 5 µM): 55.7%; inhibition ([14]; measured here: BGB IC40 combination, at 0.05 µM): -5.7%; inhibition [14, 20]: -29.9%; inhibition ([14]; single agent, at 5 µM): 39.2%; inhibition ([15]; at 0.5 µM): -0.89% (inactive); inhibition [15, 18]: -14.3%; inhibition [15, 19]: 5.82%; inhibition ([15]; single agent, at 0.05 µM): 27.4%; inhibition ([15]; single agent, at 5 µM): 63.4%

Question: With `O=C1CCCc2occ(C(=O)N3CCc4[nH]nc(C5CCC5)c4C3)c21` as the compound, how does the z-score [16] read?
Answer: The z-score was 0.15 (inactive).

Question: Which z-score [16] does the source give for `CCCC(C)CN(CC)C1CCS(=O)(=O)C1` (stereo not given) here?
Answer: The z-score was -0.55 (inactive).
